Composite z-score, composite Z-score and z-score data for eight compounds are collected here from PubChem BioAssay.

SMILES strings stand for the structures. Calls of active or inactive are those of the source.

One experiment has as its target Albumin (Bos taurus) (UniProt P02769). Description: bovine serum albumin binders on microarray, profiling panel, artefact control for SMM control protein annotation, biochemical, small-molecule microarray, Alexa647 label, 635/667 nm fluorescence (AID 1118).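 Further: score merges 667 nm emission intensity and signal-to-noise per printed compound spot.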 Conditions: BSA-A647 binding, fluorescence 635 nm, higher = more signal.
Experiment [1] in a line: small-molecule microarray binders of probe aXIP, primary screen, biochemical, NeuroSMM set, 635/667 nm fluorescence (AID 1119).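 Further: probe is the protein aXip251-270 applied at 1 µg/mL to compound-printed slides; binding of probe to printed compounds measured as 667 nm fluorescence plus signal to noise.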 Conditions: higher = more signal, called active from +8 up or from −8 down.
Experiment [2] in a line: small-molecule binders of probe aNOTCH3, primary screen, biochemical, small-molecule microarray, 635/667 nm fluorescence (AID 1120).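 Further: probe is a biotin-tagged antibody raised against NOTCH3 rather than NOTCH3 protein; score merges spot fluorescence near 667 nm with spot signal to noise.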 The following applies: higher = more signal.
Experiment [3] in a line: small-molecule binders of probe aNOTCH2, primary screen, biochemical, small-molecule microarray, 635/667 nm fluorescence (AID 1121).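 Further: score merges feature fluorescence read at 667 nm with its signal to noise.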 The following applies: higher = more signal.
The target of experiment [4] is Carbonic anhydrase 2 (Homo sapiens) (UniProt P00918). Description: CAII small-molecule binders, profiling panel, biochemical, small-molecule microarray, Alexa647-labelled CAII (AID 1122). The following applies: CAII-A647 binding fluorescence, higher = more signal.
The nature of experiment [5]: COS7 lysate on small-molecule microarray, probe aHis, 635 nm (AID 1123).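 Further: z-score combines 667nm fluorescence intensity with signal-to-noise per printed compound spot.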 The following applies: COS7 cell lysate, fluorescence, higher = more signal.
Experiment [6] in a line: compound binding in COS7 lysate, probe aLAP1, primary screen, cell lysate, small-molecule microarray (AID 1124).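 Further: lysate comes from COS7 cells expressing LAP1 and is applied at 0.3 µg/mL; score merges spot fluorescence near 667 nm with signal-to-noise over triplicate slides.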 The following applies: probe aLAP1, fluorescence, higher = more signal.
For the next experiment, the system named is Sam68 (KHDRBS1). As to the kind of experiment: Sam68 small-molecule binders, primary screen, biochemical, small-molecule microarray, 635 nm fluorescence (AID 1125).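 Further: score merges 667 nm channel intensity with signal to noise over triplicate slides.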 Conditions: small-molecule microarray binding, higher = more signal.
The subject of experiment [7] is Chordin-like protein 2 (CHRDL2). As to the kind of experiment: CHRDL2 small-molecule binders, primary screen, biochemical, small-molecule microarray, 635 nm fluorescence (AID 1126).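 Further: printed compound slides probed with Chrdl2 protein at 4 µg/mL for 1 h at 4 C; score merges 667 nm emission intensity with signal to noise over three replicate slides.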 The following applies: small-molecule microarray binding, fluorescence 635 nm; higher = more signal.
The target in experiment [8] is Concanavalin-A (Canavalia ensiformis) (UniProt P02866). Description: ConA small-molecule binders, primary screen, artefact control for SMM control protein annotation, biochemical, small-molecule microarray, Alexa647 label, 635 nm (AID 1127).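 Further: z combines 667 nm emission intensity with signal-to-noise across three replicate slides.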 The following applies: ConA-A647 binding fluorescence, higher = more signal.
A short description of experiment [9]: anti-His antibody binders, primary screen, artefact control for SMM control protein annotation, biochemical, small-molecule microarray, 635 nm fluorescence (AID 1128).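 Further: score merges feature fluorescence with signal-to-noise for each printed compound spot.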 The following applies: anti-His Alexa647 antibody binding, higher = more signal.
The subject of experiment [10] is Human papillomavirus type 1a E7 protein (residues 1-88). As to the kind of experiment: HPV1a E7 small-molecule binders, primary screen, biochemical, small-molecule microarray, residues 1-88, 635 nm (AID 1129). Conditions: small-molecule microarray binding, fluorescence 635 nm; higher = more signal.
Experiment [11] concerns the target Focal adhesion kinase 1 (Homo sapiens) (UniProt Q05397). Description: small-molecule microarray binders of FAK, primary screen, biochemical, 635/667 nm fluorescence, BSA, DTT (AID 1130).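 Further: composite of spot emission at 667 nm and signal to noise over triplicate slides.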 The following applies: PTK2 binding, 635 nm fluorescence, higher = more signal.
Experiment [12] relates to Fibrinogen (Alexa647-labelled). Description: fibrinogen binders on compound microarrays, profiling panel, artefact control for SMM control-protein annotation, biochemical, small-molecule microarray, 635/667 nm fluorescence (AID 1131).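 Further: z-score merges 667 nm fluorescence with per-spot signal-to-noise over triplicate slides.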 The following applies: fibrinogen-A647 binding fluorescence, higher = more signal.
The target of experiment [13] is Follistatin (Homo sapiens) (UniProt P19883). Description: follistatin binders on small-molecule microarrays, primary screen, biochemical, small-molecule microarray, 635/667 nm fluorescence (AID 1132). Conditions: FST binding, 635 nm fluorescence, higher = more signal.
For experiment [14], the target named is Fibroblast growth factor 2 (Homo sapiens) (UniProt P09038). Description: FGF2 binders on small-molecule microarrays, primary screen, biochemical, small-molecule microarray, 635/667 nm fluorescence (AID 1133). The following applies: small-molecule microarray binding, FGF2, fluorescence 635/667; higher = more signal.
Experiment [15] in a line: mitochondrial membrane potential change in A549 cells, profiling panel, cell-based, JC-1 fluorescence, basal, 24 h, 100 nL (AID 1138).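 Further: A549 lung adenocarcinoma cells under basal conditions with no added stimulus; test concentration not given here.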 Conditions: higher = more signal.
The test system of a further experiment is Lefty1. Description: Lefty1 binders on small-molecule microarrays, primary screen, biochemical, small-molecule microarray, 635/667 nm fluorescence (AID 1139). Conditions: small-molecule microarray binding, fluorescence 635/667; higher = more signal.
The subject of experiment [16] is wheat germ agglutinin (Triticum aestivum), Alexa647-labelled. Description: wheat germ agglutinin binders on compound microarrays, profiling panel, artefact control for SMM control-protein annotation, biochemical, small-molecule microarray, 635/667 nm fluorescence (AID 1140).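 Further: score merges 667 nm feature emission with signal to noise over triplicate slides.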 Conditions: WGA-A647 binding, 635 nm fluorescence, higher = more signal.
Experiment [17] has as its target Luciferin 4-monooxygenase (Photinus pyralis) (UniProt P08659). Description: firefly luciferase enzyme inhibitors, primary screen, biochemical, luminescence, purified enzyme, 2006 set (AID 1141).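 Further: cell-free assay with purified firefly luciferase at 100 ng per well in PBS; test concentration not given here.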 The following applies: SteadyGlo luminescence, 30 min, higher = more signal, called active from +8 up or from −8 down.

Chain of Albumin (Bos taurus) (P02769 whole entry, looked up): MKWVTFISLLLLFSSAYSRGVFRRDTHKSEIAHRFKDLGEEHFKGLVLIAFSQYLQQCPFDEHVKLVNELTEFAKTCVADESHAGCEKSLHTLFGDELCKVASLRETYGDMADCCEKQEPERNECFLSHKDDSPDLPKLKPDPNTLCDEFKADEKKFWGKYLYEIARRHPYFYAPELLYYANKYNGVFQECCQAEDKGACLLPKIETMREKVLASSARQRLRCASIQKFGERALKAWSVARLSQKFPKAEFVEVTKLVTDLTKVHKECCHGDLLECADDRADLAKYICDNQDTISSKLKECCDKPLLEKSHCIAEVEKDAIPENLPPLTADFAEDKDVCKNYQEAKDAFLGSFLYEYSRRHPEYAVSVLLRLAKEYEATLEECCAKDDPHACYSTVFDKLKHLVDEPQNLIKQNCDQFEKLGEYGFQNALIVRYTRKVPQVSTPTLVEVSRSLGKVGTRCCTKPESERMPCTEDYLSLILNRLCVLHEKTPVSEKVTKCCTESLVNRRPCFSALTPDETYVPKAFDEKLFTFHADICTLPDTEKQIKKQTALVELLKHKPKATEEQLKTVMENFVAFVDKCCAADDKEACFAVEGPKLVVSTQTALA
Chain of Follistatin (Homo sapiens) (P19883 whole entry, looked up): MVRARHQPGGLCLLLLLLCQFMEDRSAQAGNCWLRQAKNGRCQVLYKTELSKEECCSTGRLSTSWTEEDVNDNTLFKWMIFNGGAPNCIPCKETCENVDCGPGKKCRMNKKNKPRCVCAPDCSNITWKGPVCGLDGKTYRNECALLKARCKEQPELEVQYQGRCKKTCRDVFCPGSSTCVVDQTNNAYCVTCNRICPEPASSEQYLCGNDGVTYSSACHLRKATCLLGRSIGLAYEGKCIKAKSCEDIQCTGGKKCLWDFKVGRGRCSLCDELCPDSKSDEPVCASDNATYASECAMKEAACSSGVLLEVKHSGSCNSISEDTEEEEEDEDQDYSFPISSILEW
Chain of Concanavalin-A (Canavalia ensiformis) (P02866 whole entry, looked up): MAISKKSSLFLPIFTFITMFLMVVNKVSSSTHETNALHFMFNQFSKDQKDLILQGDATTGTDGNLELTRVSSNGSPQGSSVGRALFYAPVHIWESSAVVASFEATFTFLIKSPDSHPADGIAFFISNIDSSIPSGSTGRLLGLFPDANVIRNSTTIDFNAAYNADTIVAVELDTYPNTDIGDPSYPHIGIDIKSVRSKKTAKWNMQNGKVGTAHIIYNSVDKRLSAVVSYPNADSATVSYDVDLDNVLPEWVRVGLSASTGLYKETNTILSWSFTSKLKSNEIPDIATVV
Chain of Focal adhesion kinase 1 (Homo sapiens) (Q05397 whole entry, looked up): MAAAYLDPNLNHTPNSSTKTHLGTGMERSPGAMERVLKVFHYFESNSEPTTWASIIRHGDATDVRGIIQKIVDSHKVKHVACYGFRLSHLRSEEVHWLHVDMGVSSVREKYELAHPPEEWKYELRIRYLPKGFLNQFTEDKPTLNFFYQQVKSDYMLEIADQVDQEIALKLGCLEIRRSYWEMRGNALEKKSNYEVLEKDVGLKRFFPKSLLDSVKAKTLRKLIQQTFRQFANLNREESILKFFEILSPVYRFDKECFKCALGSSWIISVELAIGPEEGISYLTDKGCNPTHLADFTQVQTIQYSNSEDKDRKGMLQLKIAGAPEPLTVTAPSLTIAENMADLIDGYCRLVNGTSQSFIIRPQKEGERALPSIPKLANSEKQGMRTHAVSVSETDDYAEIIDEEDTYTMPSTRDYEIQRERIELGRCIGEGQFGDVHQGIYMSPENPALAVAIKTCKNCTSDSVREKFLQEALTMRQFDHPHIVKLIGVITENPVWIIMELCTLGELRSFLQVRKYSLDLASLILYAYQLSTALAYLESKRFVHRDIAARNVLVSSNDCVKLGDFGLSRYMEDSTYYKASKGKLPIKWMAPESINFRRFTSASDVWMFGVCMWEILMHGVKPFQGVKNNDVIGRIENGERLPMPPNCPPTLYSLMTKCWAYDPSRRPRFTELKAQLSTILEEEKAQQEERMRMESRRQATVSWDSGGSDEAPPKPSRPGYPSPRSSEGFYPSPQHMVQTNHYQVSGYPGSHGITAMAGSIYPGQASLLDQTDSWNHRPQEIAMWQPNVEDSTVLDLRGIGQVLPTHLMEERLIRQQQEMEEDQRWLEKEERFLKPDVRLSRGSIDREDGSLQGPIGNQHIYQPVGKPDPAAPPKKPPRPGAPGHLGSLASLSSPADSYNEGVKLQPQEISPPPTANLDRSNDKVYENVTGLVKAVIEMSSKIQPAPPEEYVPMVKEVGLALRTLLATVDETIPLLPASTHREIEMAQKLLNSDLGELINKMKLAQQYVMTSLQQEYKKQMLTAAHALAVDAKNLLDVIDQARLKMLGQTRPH
Chain of Fibroblast growth factor 2 (Homo sapiens) (P09038 whole entry, looked up): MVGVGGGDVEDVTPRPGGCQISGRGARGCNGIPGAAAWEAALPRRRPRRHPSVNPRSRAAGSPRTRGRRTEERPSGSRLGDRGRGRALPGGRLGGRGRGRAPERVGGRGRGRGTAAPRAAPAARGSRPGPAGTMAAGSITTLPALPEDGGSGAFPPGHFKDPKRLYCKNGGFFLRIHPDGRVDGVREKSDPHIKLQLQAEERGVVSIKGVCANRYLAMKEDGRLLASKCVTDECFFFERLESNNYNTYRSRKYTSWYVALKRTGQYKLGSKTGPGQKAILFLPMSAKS
Chain of Luciferin 4-monooxygenase (Photinus pyralis) (P08659 whole entry, looked up): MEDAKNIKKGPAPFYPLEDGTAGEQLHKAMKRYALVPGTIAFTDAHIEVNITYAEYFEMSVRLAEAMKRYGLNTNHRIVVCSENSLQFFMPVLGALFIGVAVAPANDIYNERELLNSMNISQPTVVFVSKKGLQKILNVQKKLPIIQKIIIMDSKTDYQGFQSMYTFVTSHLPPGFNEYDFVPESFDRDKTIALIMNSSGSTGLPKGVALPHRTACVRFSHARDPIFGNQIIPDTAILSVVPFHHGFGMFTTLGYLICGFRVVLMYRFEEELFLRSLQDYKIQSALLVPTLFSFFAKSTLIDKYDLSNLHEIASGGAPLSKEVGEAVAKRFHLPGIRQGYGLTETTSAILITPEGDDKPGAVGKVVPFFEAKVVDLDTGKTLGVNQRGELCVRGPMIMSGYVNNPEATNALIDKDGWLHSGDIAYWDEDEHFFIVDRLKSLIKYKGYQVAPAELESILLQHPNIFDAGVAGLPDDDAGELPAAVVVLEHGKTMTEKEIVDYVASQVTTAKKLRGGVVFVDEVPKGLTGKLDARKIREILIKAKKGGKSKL

As for `COC(=O)[C@H](C)NC(=O)CCC1CC(OC(=O)NCc2cccc3ccccc23)CC2(CCCC(COC(=O)NCCCN3CCCC3=O)O2)O1` (stereo not given in full), the composite z-score in the experiment with Albumin (Bos taurus) is 0.559; in experiment [2] it was 0.0485; in experiment [3], -0.132; in experiment [4], 0.378; in experiment [5], 0.519; in experiment [6], 0.0377. The composite z-score in the experiment with Sam68 (KHDRBS1) stood at 1.32; in experiment [7], 0.131; in experiment [8], 1.1; in [9], 0.383; in [10], 1.11; in experiment [11], 0.926. In addition, the composite z-score in experiment [12] was 0.821; in experiment [13], 0.413; in [14], 0.0982; in the experiment with Lefty1, 1.23; in experiment [16], 0.485. Further, the composite Z-score in experiment [1] is -0.0448 (inactive). Further, the z-score in experiment [15] is -0.262; in [17] it was 0.86 (inactive).
`O=C1C[C@@H](O)[C@@H](O)[C@@H]2[C@@H]3C(=O)N(Cc4ccccc4)C(=O)[C@@H]3CC[C@H]12`: the composite z-score with Albumin (Bos taurus) is -0.0028; in experiment [2], 0.111; in experiment [3], -0.107; in experiment [4], 0.213; in [5], -0.0842; in experiment [6] it was 0.23. For the same compound, the composite z-score in the experiment with Sam68 (KHDRBS1) was determined as 0.184; in experiment [7] it was 0.415; in [8], 0.941; in [9], 0.0747; in [10], 0.467; in experiment [11], 0.141. The composite z-score in [12] came to 0.872; in experiment [13] it was 0.967; in [14], 0.347; with Lefty1, 0.329; in [16], 0.565. In addition, the composite Z-score in experiment [1] was -0.082 (inactive). Also, the z-score is -0.579 in [15] and 0.675 (inactive) in experiment [17].
For the compound `O=C1C[C@@H](O)[C@@H](O)[C@@H]2[C@@H]3C(=O)N(C4CCCCC4)C(=O)[C@@H]3CC[C@@H]12`, the composite z-score with Albumin (Bos taurus) is 0.337; in experiment [2], -0.104; in experiment [3], -0.198; in [4] it was 0.167; in experiment [5] it was 0.798; in [6], -0.244. Further, the composite z-score was 0.546 in the experiment on Sam68 (KHDRBS1); 0.36 in experiment [7]; 0.448 in experiment [8]; 0.69 in experiment [9]; 0.54 in [10]; -0.0599 in experiment [11]. The composite z-score was 0.705 in [12]; 0.373 in experiment [13]; 0.134 in [14]; 0.66 in the experiment on Lefty1; 0.282 in experiment [16]. Also, in experiment [1], the composite Z-score is -0.228 (inactive). In addition, the z-score is 0.457 in experiment [15] and 0.137 (inactive) in experiment [17].
For `CN1CCc2nc(-c3ccccc3)c(-c3ccccc3)cc2C1`, the composite z-score with Albumin (Bos taurus) was 0.0013; in experiment [2], -0.0343; in experiment [3], -0.115; in experiment [4], -0.132; in experiment [5], -0.0596; in [6], -0.247. The composite z-score is -0.23 with Sam68 (KHDRBS1); 0.58 in experiment [7]; 0.486 in [8]; 0.532 in experiment [9]; 0.26 in [10]; 0.163 in experiment [11]. For the same compound, the composite z-score was 0.547 in experiment [12]; 0.397 in experiment [13]; 0.325 in [14]; 0.256 in the experiment with Lefty1; -0.0097 in experiment [16]. The composite Z-score in [1] was -0.341 (inactive). In addition, the z-score in [15] was 0.0181; in [17] it was -0.133 (inactive).
As for `CCN1C(=O)[C@H]2[C@H]3[C@H](O)[C@H](O)CC(=NO[C@@H]4O[C@H](COC(C)=O)[C@@H](OC(C)=O)[C@H](OC(C)=O)[C@H]4OC(C)=O)[C@@H]3CC[C@H]2C1=O`, the composite z-score is 0.646 with Albumin (Bos taurus); 0.0479 in experiment [2]; -0.044 in experiment [3]; -0.0179 in experiment [4]; 0.415 in [5]; 0.781 in [6]. The composite z-score in the experiment on Sam68 (KHDRBS1) is 1.22; in experiment [7] it was 0.58; in experiment [8], -0.441; in [9], -0.36; in [10] it was 0.839; in experiment [11] it was 0.211. In addition, the composite z-score in [12] is 0.744; in experiment [13], 0.898; in experiment [14], 0.747; in the experiment with Lefty1 it was 1.6; in experiment [16] it was 0.696. In addition, the composite Z-score in experiment [1] is 0.581 (inactive). Moreover, the values for the z-score in experiment [15] and in [17] were -0.282 and 1.15 (inactive), respectively.
In the case of `COC(=O)[C@H](C)NC(=O)CCC1CC(OC(=O)NCc2cccc3ccccc23)CC2(CCCC(COC(=O)NCCc3ccccc3OC)O2)O1` (stereo not given in full), the composite z-score was 0.707 with Albumin (Bos taurus); 0.0893 in experiment [2]; -0.185 in experiment [3]; 0.548 in experiment [4]; 1.06 in experiment [5]; -0.557 in experiment [6]. Also, the composite z-score amounted to 1.3 in the experiment on Sam68 (KHDRBS1); 0.409 in experiment [7]; 0.917 in [8]; 1.13 in experiment [9]; 1.18 in experiment [10]; 0.656 in experiment [11]. Besides, the composite z-score turned out to be 0.661 in [12]; 0.941 in experiment [13]; 0.544 in experiment [14]; 0.89 in the experiment with Lefty1; 0.316 in [16]. The composite Z-score in [1] was -0.18 (inactive). Besides, the z-score in experiment [15] is -0.358; in experiment [17] it was 0.603 (inactive).
On to `CC(=O)OC[C@H]1O[C@H](CC=NOCC[C@@H]2C=C[C@H](OC(C)=O)[C@@H](COC(C)=O)O2)C=C[C@@H]1OC(C)=O`, for which the composite z-score is -0.076 in the experiment with Albumin (Bos taurus); 0.127 in experiment [2]; -0.165 in experiment [3]; -0.146 in [4]; -0.489 in experiment [5]; -0.099 in [6]. The composite z-score with Sam68 (KHDRBS1) was 1.29; in experiment [7] it was 0.973; in experiment [8] it was 0.304; in [9] it was 1.77; in experiment [10], 0.642; in experiment [11], -0.216. In addition, the composite z-score is -0.305 in experiment [12]; 0.447 in experiment [13]; 1.02 in experiment [14]; 1.29 with Lefty1; -0.111 in experiment [16]. For the same compound, the composite Z-score in experiment [1] was -0.69 (inactive). For the same compound, the z-score in experiment [15] was -0.6; in experiment [17], 0.966 (inactive).
Take `CCOC(=O)[C@H](CC(C)C)NC(=O)CCC1CC(OC(=O)NCCc2ccc(F)cc2)CC2(CCCC(COC(=O)NCc3cccc(C(F)(F)F)c3)O2)O1` (stereo not given in full): the composite z-score is 0.386 with Albumin (Bos taurus); -0.0003 in experiment [2]; -0.117 in experiment [3]; 0.475 in [4]; 0.953 in experiment [5]; -0.0042 in experiment [6]. Besides, the composite z-score is 1.21 with Sam68 (KHDRBS1); 0.273 in [7]; 0.542 in [8]; 0.167 in [9]; 1.15 in experiment [10]; 0.155 in [11]. Moreover, the composite z-score stood at 0.619 in [12]; 0.579 in experiment [13]; 0.987 in experiment [14]; 0.549 in the experiment on Lefty1; 0.296 in [16]. Also, the composite Z-score in experiment [1] is 1.35 (inactive). The z-score in experiment [15] was -0.208; in experiment [17], 0.507 (inactive).
